# In PubChem BioAssay:
# Calls of active or inactive are those of the source.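 The calls were made as follows: active = hit in primary screen, with calcium signal over 5 SD above buffer well mean in both duplicates; inactive = the rest.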
# Assay: nonspecific calcium rise without TRPC4 – cell-based, HEK293 mu-opioid receptor line, counter-screen for TRPC4 activator project, confirmation (AID 449723);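 also: counter screen cells carry the mu-opioid receptor alone and lack TRPC4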
# Settings: HEK293 mu-opioid cells, Fluo-4 calcium fluorescence, at 10 µM
row,SMILES,outcome
1,CC1=C(C(=O)NCc2ccccc2)C(c2cc(Br)cc(Br)c2OC(C)C)NC(=O)N1 (configuration not stated),inactive
2,CC1Cc2ccccc2N1C(=O)CSc1nc2c(c(=O)n(C)c(=O)n2C)n1Cc1ccc(F)cc1 (configuration not stated),inactive
3,CCN1CCN(c2ccc(S(=O)(=O)N3CCOCC3)cc2NC(=O)c2ccccc2OC(F)F)CC1,inactive
4,O=C1C(Cl)=C(Nc2cccc(O)c2)C(=O)N1Cc1ccccc1,inactive
5,O=C(NCc1ccccc1)C1=C[C@H](c2ccc(C(F)(F)F)cc2)C[C@H](OCc2ccc(CO)cc2)O1,inactive
6,COc1ccc(C)c(NC(=O)NCCc2cnc[nH]2)c1,inactive
7,CN(C)CCNc1ccc(Cl)cc1[N+](=O)[O-],inactive
8,CCn1c(O)c(N=NC(=O)c2cccc(S(=O)(=O)N3CCCCC3)c2)c2ccccc21,inactive
9,Cc1onc(-c2ccccc2)c1C(=O)NNC(=S)NC(=O)c1ccc2c(c1)OCO2,inactive
10,COc1ccc(Cl)cc1C(=O)NCCN(C)C,inactive
11,O=C1NCN(c2ccccc2)C12CCN(CCCC(c1ccc(F)cc1)c1ccc(F)cc1)CC2,inactive
12,Cc1ccc(/C=N/NC(=O)NC2CCCCC2)o1,inactive
13,O=C(Nc1cccc(Cl)c1)c1cnn2cccnc12,inactive
14,COc1c(C)cc(C(=O)C2CCCN(Cc3cccc4nccnc34)C2)cc1C (configuration not stated),inactive
15,O=C(c1cccc([N+](=O)[O-])c1)N1CCCC(C(=O)N2CCCCCC2)C1 (configuration not stated),inactive
16,CCOc1ccc(-n2c(SCC(=O)O)nc3sc4c(c3c2=O)CCCC4)cc1,inactive
17,Cc1cc(-c2ccc(C)c(S(=O)(=O)N3CCN(C(=O)c4ccco4)CC3)c2)on1,inactive
